What is called inhibition is the relative decrease from the control value, in per cent.

Consider 40 molecules from PubChem BioAssay.

Unmarked numbers belong to inactive results. No rule for the calls is given here. Where a SMILES comes first, the peptide text is derived from it. The star is where a group is joined. Boc = CC(C)(C)OC(=O)*

Pantothenate synthetase (Mycobacterium tuberculosis (strain ATCC 25618 / H37Rv)), sequence (P9WIL5 whole entry, looked up): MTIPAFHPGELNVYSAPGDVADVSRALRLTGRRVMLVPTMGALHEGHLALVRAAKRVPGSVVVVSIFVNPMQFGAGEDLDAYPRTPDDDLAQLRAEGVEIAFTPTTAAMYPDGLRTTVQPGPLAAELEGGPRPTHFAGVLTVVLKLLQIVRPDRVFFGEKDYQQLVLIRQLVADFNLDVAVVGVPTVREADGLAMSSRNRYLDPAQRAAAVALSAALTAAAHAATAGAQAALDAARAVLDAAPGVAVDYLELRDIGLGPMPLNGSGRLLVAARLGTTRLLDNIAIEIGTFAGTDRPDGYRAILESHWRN

This assay concerns the target Pantothenate synthetase (Mycobacterium tuberculosis (strain ATCC 25618 / H37Rv)) (UniProt P9WIL5). The experiment in a line: Recombinant Mtb pantothenate synthetase (PanC) inhibitors, coupled enzyme, confirmatory (AID 375).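 Also: 0% = full reaction with vehicle and 100% = no enzyme background.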 As to conditions: coupled enzyme assay; at 10 µM, stronger effect = higher value.
Consider `Cc1ccc(-n2ncc3c(=O)[nH]c(SC(C)C)nc32)cc1`, for which the inhibition is 0%.
In the case of `CCOC(=O)c1ccccc1NC(=O)c1cc2sccc2n1C`, the inhibition is 2%.
With `CC(C)(C)OC(=O)N1CCCC1C(=O)NC(Cc1ccccc1)C(=O)O` (stereo not drawn) (Boc-Pro-Phe-OH; configuration not given here), the inhibition is 4%.
With `O=C(Nc1ccccc1-c1ccccc1)NC1CCN(C(=O)N2CCOCC2)CC1`, the inhibition was 0%.
As for `CCOC(=O)c1[nH]c(C)c(C(=O)NC)c1C`, the inhibition is 0%.
Next, `O=C(Nc1ccc2c(c1)OCCO2)C1CCCN(S(=O)(=O)c2cnc[nH]2)C1` (stereo not given): 0%; `O=C(CN1C(=O)c2ccccc2S1(=O)=O)Nc1ccc(S(=O)(=O)N2CCCCCC2)cc1`: 6%.
Regarding `O=C(NCC1CCCO1)c1ccc(C(=O)NCC2CCCO2)cc1` (stereo not given), the inhibition is 0%.
Turning to `COc1ccccc1Nc1nc(N)nc(CSc2nccc(C)n2)n1`, the inhibition was 0%.
`O=C(c1ccco1)N1CCN(c2c(-c3ccccc3)c3cc(Cl)ccc3[nH]c2=O)CC1`: the inhibition was 5%.
Consider `C=CCn1c(SCC(=O)Nc2cccc(OC)c2)nnc1-c1cccnc1`, for which the inhibition is 0%.
For `Cc1ncc(CSc2nc3ccccc3[nH]2)c(N)n1`, the inhibition was 5%.
`CC(=O)c1c(C)[nH]c(C(=O)OCc2nnc(-c3ccccc3)o2)c1C`: the inhibition is 0%.
Next, `O=C(O)C1C2C=CC(C3CC23)C1C(=O)NCCc1ccccc1` (stereo not given): 6%.
For `COc1ccc2c(c1)n([O-])c1c([n+]2=O)CCC1`, the inhibition was 0%.
Take `Cn1cc(Cl)c(C(=O)N(Cc2ccccc2)c2ccccn2)n1`: the inhibition is 0%.
As for `S=c1[nH]nc(-c2cccc(Br)c2)o1`, the inhibition was 10%.
For the molecule `c1ccc(-c2csc(N3CCCCCC3)n2)cc1`, the inhibition is 4%.
For the molecule `Cc1ccccc1NC(=O)C1CCCN(S(=O)(=O)c2cnc[nH]2)C1` (stereo not given), the inhibition was 2%.
For `CCOc1cc(C2CC(=O)N3CN(C4CCCCC4)CSC3=C2C#N)ccc1O` (stereo not given), the inhibition was 0%.
Next, `Cc1cccc2cc(CN(Cc3nnnn3C3CCCC3)C3CCCCC3)c(=O)[nH]c12`: 4%; `CN1C(=O)c2c(sc3c2CCCC3)NC1c1ccccc1O` (stereo not given): 0%; `CC(C)Cn1c(=O)c(C2=NS(=O)(=O)c3ccccc3N2)c(O)c2ccccc21`: 2%.
Take `COC(=O)c1cc2oc(C)cc2n1CC(=O)N(C)c1ccccc1`: the inhibition was 0%.
As for `Cc1ccc2nc3c(cc(C(=O)NCC4CCCO4)n3C)c(=O)n2c1` (stereo not given), the inhibition was 0%.
Under `CC1(C)O[C@@H]2C[C@H]3[C@@H]4C[C@H](F)C5=CC(=O)C=C[C@]5(C)[C@@]4(F)[C@@H](O)C[C@]3(C)[C@]2(C(=O)CO)O1` stands 1%; under `Cc1ccc2[nH]c3c(N4CCOCC4)ncnc3c2c1`, 0%; under `[O-][n+]1c2ccc3nonc3c2nn1-c1ccccc1Cl`, 0%.
As to `CCOC(=O)C1CCN(C(=O)Nc2ccc3snnc3c2)CC1`, the inhibition is 6%.
Next, `CCOC(=O)c1cc2cc(F)ccc2nc1C`: 1%; `COc1ccc(C2c3sc(=O)[nH]c3SC3C4CCC(C4)C23)cc1` (stereo not given): 7%; `O=C(c1cnc2n(c1=O)CCS2)N1CCc2ccccc21`: 2%.
For `CCOc1ccc(S(=O)(=O)n2c(C)nc3ccccc32)cc1`, the inhibition was 0%.
As for `COc1ccc(-c2noc(-c3ccccc3C(=O)NCc3ccco3)n2)cc1`, the inhibition is 3%.
As for `CC1(CC(=O)O)C(=O)N=C2C=CC=CN21` (stereo not given), the inhibition was 0%.
Next, `Cc1cc(O)c(NC(=O)c2ccc(Br)o2)cc1C`: 11%; `O=C(NC1(C(=O)NC2CCCCC2)CCCCC1)c1ccc2c(c1)OCO2`: 3%.
Consider `CCCCC(=O)Nc1c(O)c2ccccc2[nH]c1=O`, for which the inhibition was 0%.
As to `CCNc1nc(N2CCCCC2)nc(-n2nnc(C(=O)OCC)c2C)n1`, the inhibition was 2%.
Consider `Cc1nc(-c2cccc(-c3noc(C)n3)c2)no1`, for which the inhibition is 0%.
